We go through 45 molecules from PubChem BioAssay AID651640 (Broad Institute, 2012).

Among all 350,000 compounds or so, about 6,000 (1.7%) were called active. Another 5% or so got no clear call; they are omitted. Shown is part of a subset that was picked to be rich in actives. Values without a mark were called inactive. Cut-off read from the data, not from the text of the source: active = CPE inhibition above about 20% (passing the limit was not always enough); inconclusive = no clear call, values can overlap the other calls; tested in BHK-21 cells.

The assay is described as follows: protection of cells from dengue 2 killing – plate reader, single concentration, primary screen (AID 651640).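 Note: 0% = median of neutral control wells and 100% = median of positive control wells.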 As to conditions: DENV2-infected cells, cytopathic effect rescue, at 9.99 µM, active compounds read high. (Protection from cytopathic effect is a common read-out in antiviral testing.)
For the molecule `CC(=O)N1[C@H](CO)[C@@H](c2ccccc2)[C@@H]1CN(CC(C)C)C(=O)c1ccccn1`, the CPE inhibition is -9.41%.
For the molecule `COc1ccc(C#Cc2ccc3c(c2)[C@H]2[C@H](CCN2Cc2nccs2)[C@@H](CO)N3)cc1`, the CPE inhibition is 27.7% (active).
Turning to `O=C1NC[C@@H](c2ccccc2)OC(=O)[C@H](Cc2ccc(F)cc2)CC/C=C/C[C@H]1CC(=O)N(CCO)Cc1ccccc1`, the CPE inhibition is -5.29%.
The result for `CN(C)CC(=O)N[C@H]1CC[C@H](CCNC(=O)C2CCCCC2)O[C@H]1CO` reads -1.04%; that for `CC(=O)Nc1cccc(-c2ccnc3c2CC(C)(C(=O)NCc2ccco2)O3)c1` (stereo not given), 32.1% (active).
As for `Cc1ccc(C(=O)C(=S)N2CCOCC2)cc1`, the CPE inhibition is 41.4% (active).
`C[C@H](CO)N1C[C@H](C)[C@H](CN(C)Cc2cccnc2)Oc2ncc(C3=CCCC3)cc2C1=O`: the CPE inhibition was -1.52%.
Consider `C[C@@H]1CCCCO[C@@H](CN(C)C(=O)Cc2ccccc2)[C@H](C)CN([C@H](C)CO)C(=O)c2cc(NC(=O)Cc3ccccc3)ccc2O1`, for which the CPE inhibition was 13.3%.
The same measure for `C[C@H](CO)N1C[C@H](C)[C@@H](CN(C)C(=O)CCC(F)(F)F)OCCCC[C@H](C)Oc2ccc(NC(=O)C3CCCCC3)cc2C1=O`: -0.808%.
The same measure for `CC(C)NC(=O)Nc1cccc2c1O[C@H](CN(C)Cc1ccccc1)[C@H](C)CN([C@H](C)CO)C2=O`: 1.48%; for `C[C@H]1CN([C@@H](C)CO)C(=O)c2ccccc2-c2ccccc2CO[C@H]1CN(C)S(=O)(=O)c1cccc(C#N)c1`: 99.5% (active); for `O=C(NCc1cc(F)cc(C(F)(F)F)c1)C1CCC(=O)N(C2CCCC2)C1` (stereo not given): 0.846%.
The result for `Cc1ccc(S(=O)(=O)N2[C@@H](c3ccccc3F)C(C(=O)O)=CC[C@H]2c2ccc(Cl)cc2)cc1` reads -10.7%.
Turning to `C[C@@H]1CN([C@@H](C)CO)C(=O)c2cc(C3=CCCC3)cnc2O[C@H]1CN(C)C(=O)c1ccccn1`, the CPE inhibition is 1.01%.
The result for `C[C@H]1CN([C@@H](C)CO)C(=O)c2cc(N(C)C)ccc2O[C@@H]1CN(C)Cc1ccccc1` reads 1.9%.
As for `C[C@@H]1CN([C@H](C)CO)C(=O)c2cc(NC(=O)c3ccccc3)ccc2O[C@@H](C)CCCCO[C@H]1CN(C)S(=O)(=O)c1ccccc1`, the CPE inhibition is -7.35%.
The result for `C/C=C\C=C\C(=O)N1CC2(CC(c3cccc(NC(=O)/C(C)=C\C)c3)=NO2)C[C@H]1C(N)=O` (stereo not given in full) reads 11.7%; that for `Cc1nc(N)nc(SCc2ccc([N+](=O)[O-])cc2)c1N`, 5.04%; that for `O=S(=O)(NC[C@H]1[C@@H](c2ccccc2)[C@@H](CO)N1CC1CC1)c1ccccc1`, 8.65%.
As for `C[C@@H]1CN([C@H](C)CO)C(=O)Cc2cc(NC(=O)Nc3ccccc3)ccc2O[C@@H]1CN(C)Cc1ccc(C(F)(F)F)cc1`, the CPE inhibition was -6.47%.
The result for `CCc1cnc(N2[C@H](C#N)[C@H](c3ccccc3-c3ccccc3C)[C@H]2CO)s1` reads 6.09%; that for `Cc1noc(C)c1NC(=O)Nc1ccc2c(c1)C(=O)N([C@H](C)CO)C[C@H](C)[C@H](CN(C)Cc1ccc(-c3ccccc3)cc1)O2`, 5.27%.
Turning to `C[C@@H]1CN([C@H](C)CO)C(=O)Cc2cc(NC(=O)CCN3CCOCC3)ccc2O[C@H]1CN(C)CC1CC1`, the CPE inhibition is -0.438%.
The same measure for `CC(=O)N1CC2(C1)[C@@H](c1ccccc1)[C@@H](CO)N2C(=O)c1cnccn1`: -5.39%.
The same measure for `CCOC(=O)[C@H]1[C@H]2COc3ccccc3[C@@H]2N2C(=O)CN(Cc3ccccc3)C(=O)[C@@]12C`: 95% (active); for `O=C(Nc1ccc(C(F)(F)F)cc1)N[C@@H]1CC[C@H](CCNC(=O)c2ccccc2F)O[C@@H]1CO`: 5.46%.
The result for `C[C@H](CO)N1C[C@H](C)[C@@H](CN(C)Cc2ccc3c(c2)OCO3)Oc2ccc(NC(=O)Nc3ccc(F)cc3)cc2C1=O` reads -6.58%.
As for `C[C@@H]1CCCCO[C@@H](CN(C)C(=O)CCCN(C)C)[C@H](C)CN([C@@H](C)CO)C(=O)c2cc(NC(=O)Nc3ccccc3)ccc2O1`, the CPE inhibition was -0.42%.
As to `C[C@@H]1CCCCO[C@@H](CN(C)S(=O)(=O)c2cn(C)cn2)[C@H](C)CN([C@H](C)CO)C(=O)c2cc(NS(=O)(=O)c3ccc(Cl)cc3)ccc2O1`, the CPE inhibition was 3.2%.
The result for `C[C@@H]1CN([C@@H](C)CO)C(=O)c2cc(NC(=O)Nc3ccc(C(F)(F)F)cc3)ccc2O[C@@H](C)CCCCO[C@H]1CN(C)C(=O)CCCN(C)C` reads -0.11%; that for `CCC(=O)Nc1ccc2c(c1)OC[C@H](C)N(C(=O)c1ccccc1F)C[C@@H](C)[C@H](OC)CN(C)C2=O`, -6.62%.
On to `Cc1ccccc1OCCC(=O)OCC(=O)NC(C)c1ccccc1` (stereo not given), for which the CPE inhibition was 4.9%.
Turning to `Cc1ccc2c(c1)NC(=O)[C@@]1(C)[C@@H](c3ccccc3)[C@H]3COc4ccc(Cl)cc4[C@@H]3N1C2=O`, the CPE inhibition is 82.7% (active).
The same measure for `CCOc1ncccc1C(=O)Nc1ccc(S(=O)(=O)Nc2nc(C)cc(C)n2)cc1`: -5.45%; for `N#Cc1ccc(-c2ccc(C3[C@H]4CNC[C@@H]3N4S(=O)(=O)c3ccccc3F)cc2)cc1` (stereo not given in full): 6.8%.
The result for `COc1ccc(/C=C/C(=O)c2ccc(OC)cc2O)cc1` reads 64.1% (active).
The result for `Cc1ccc([C@H]2N[C@]3(CCCN(Cc4ccccc4)C3=O)[C@H]3C(=O)N(Cc4ccccc4)C(=O)[C@@H]23)cc1` reads 12.7%; that for `C[C@@H](O)C#Cc1ccc([C@@H]2[C@@H](CO)N3CCCCN(C(=O)c4ccc(F)cc4)C[C@@H]23)cc1`, 2.55%; that for `CC(C)(O)C#Cc1ccc([C@H]2[C@@H](CO)N3CCCCN(C(=O)c4ccncc4)C[C@H]23)cc1`, 0.094%.
In the case of `O=C(Cc1ccccc1)N1C[C@H]2[C@@H](c3ccccc31)[C@H](CO)N2C(=O)C1CCOCC1`, the CPE inhibition is 2%.
The result for `COCC#Cc1ccc2c(c1)O[C@H](CN(C)C(=O)CN(C)C)[C@@H](C)CN([C@H](C)CO)S2(=O)=O` reads -5.36%; that for `O=C(/C=C(O)/C=C/c1ccc(O)cc1)/C=C/c1ccc(O)cc1`, 61.1% (active); that for `COc1ccc(S(=O)(=O)N(C)C[C@H]2OCCCC[C@H](C)Oc3ccc(NC(=O)Nc4ccc5c(c4)OCO5)cc3C(=O)N([C@@H](C)CO)C[C@@H]2C)cc1`, -7.54%.
`CC(C)CC#Cc1ccc2c(c1)O[C@H](CN(C)C(=O)CC1CC1)[C@@H](C)CN([C@@H](C)CO)S2(=O)=O`: the CPE inhibition is 0.266%.
The same measure for `C[C@@H]1CN([C@H](C)CO)C(=O)c2cccc(NC(=O)C3CCCCC3)c2O[C@@H]1CN(C)C(=O)NC1CCCCC1`: 21.7% (active).
